# Results: PubChem BioAssay (NCATS)
# Several values for one entry are separate records, joined by “and”; a condition that tells them apart may be missing. Equal values may be shown once. Records with an inconclusive call do not appear. Where a call stands in place of a potency, no number is given. Activity calls are given as the source filed them. Unless noted, calls come from the whole dose curve; as a rule, active = well fitted curve in the direction sought with a large enough effect; inconclusive = small, poorly fitted or top-dose-only effect, or another doubt; inactive = no such curve, though single readings can be large; an effect the other way counts as inactive or inconclusive.
# Assays:
# [1] = biological target: Tyrosine-protein kinase Yes (Homo sapiens) (UniProt P07947); assay: qHTS for small molecule inhibitors of Yes1 kinase: Primary Screen (AID 686947); note: nearly all actives have a fitted effect of over 60% in size
# Summary of the method: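 In this qHTS format, inhibition is expressed relative to DMSO controls with enzyme (maximum) and without enzyme (minimum). The 60 min room-temperature reaction uses 0.1 mM ATP, with ADP detected by luminescence.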
# [2] = qHTS assay for small molecule agonists of the antioxidant response element (ARE) signaling pathway measured by Nrf2-dependant transcriptional activity (AID 720636; active = well fitted curve in the direction sought with a large enough effect in the repeat runs; an effect the other way counts as inactive or inconclusive;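 note: HepG2 cells with an ARE-driven luciferase reporter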)
# Summary of the method: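 Reporter gene assay, HepG2 ARE-luc: 16 hr compound, 37 C, 5% CO2; read-out luciferase luminescence.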
# [3] = qHTS assay for small molecule agonists of the antioxidant response element (ARE) signaling pathway measured by Nrf2-dependant transcriptional activity - cell viability counter screen (AID 720653; active = well fitted curve in the direction sought with a large enough effect in the repeat runs; an effect the other way counts as inactive or inconclusive); settings: ARE-bla HepG2 viability, CellTiter-Glo ATP luminescence, 16 h; max response: stronger effect = lower value
# Summary of the method: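 ARE-bla HepG2 cells treated with compounds for 16 h at 37C; this counter screen measures viability as intracellular ATP by CellTiter-Glo luminescence after 30 min at room temperature.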
# [4] = qHTS Assay for Identifying Gametocytocidal Compounds (AID 743244);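 note: actives lower the fluorescent signal which means gametocytes are killed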; settings: P. falciparum 3D7 stage III-V gametocytes, alamarBlue, 72 h; max response: stronger effect = lower value
# Summary of the method: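 In this qHTS viability screen, late-stage 3D7 gametocytes are incubated with compound for 72 h, then with alamarBlue for 24 h; reduced resorufin fluorescence marks killing.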
# [5] = qHTS assay for cell viability of the p53RE-bla HCT-116 cell line (AID 743292); note: nearly all actives have a fitted effect of over 55% in size
# Summary of the method: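 Readout: CellTiter-Glo luminescence after 30 min RT. Treatment: compounds in DMSO, 16 h, 37 C. Cells: CellSensor p53RE-bla HCT-116, 4,000/well, preincubated 5 h.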
# [6] = qHTS profiling for inhibitors of Plasmodium falciparum (3D7) proliferation (AID 743322; call rule not given here;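 note: infected erythrocytes exposed to compound for 72 h before lysis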); settings: P. falciparum 3D7 proliferation
# Summary of the method: (§1)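 Parasite DNA was quantified by SYBR Green I fluorescence (ex 485, em 535 nm) after overnight lysis in saponin/Triton buffer at room temperature. Cultures at 0.3% parasitemia and 2.5% hematocrit were first exposed to compound for 72 h at 37 C; signals were normalised to artemisinin (0.29 uM) and vehicle wells.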
# [7] = qHTS profiling for inhibitors of Plasmodium falciparum (DD2) proliferation (AID 743323; call rule not given here); settings: lower = more inhibition
# Summary of the method: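 Parasite DNA quantified by SYBR Green fluorescence (ex 485, em 535 nm) after saponin/Triton lysis and overnight dark incubation. Cultures: 0.3% parasitemia, 2.5% hematocrit, 72 h, 37 C; data scaled between DMSO and 0.29 uM artemisinin.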
# [8] = qHTS profiling for inhibitors of Plasmodium falciparum (HB3) proliferation (AID 743324); settings: Plasmodium falciparum HB3 blood-stage proliferation
# Summary of the method: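 SYBR Green fluorescence (485 ex/535 em) of lysed cultures, incubated overnight at room temperature in the dark, quantifies parasite DNA. Infected erythrocytes at 0.3% parasitemia and 2.5% hematocrit were exposed 72 h; values normalized to DMSO and 0.29 uM artemisinin controls.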
# [9] = qHTS profiling of the MIPE4 collection as inhibitors of Plasmodium falciparum (DD2) proliferation (AID 743345; call rule not given here); settings: P. falciparum Dd2 in erythrocytes, SYBR Green DNA, 72 h; at 28.5 µM (top of the series) unless noted
# Summary of the method: as §1
# [10] = qHTS profiling of the MIPE4 collection as inhibitors of Plasmodium falciparum (DD2) proliferation (Rep 2) (AID 743346; call rule not given here); settings: P. falciparum Dd2 in erythrocytes, SYBR Green DNA, 72 h; at 28.5 µM (top of the series) unless noted
# Summary of the method: as §1
# [11] = biological target: Arylsulfatase A (Homo sapiens) (UniProt P15289); assay: qHTS screen for enhancers of Arylsulfatase A (ASA1): LOPAC Validation Assay (AID 720538)
# Summary of the method: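 Read-out: fluorescence at Ex=525/Em=598 nm after 1N NaOH final stop. Patient fibroblasts carrying ASA-I179S had 48h compound exposure, then 14h room-temperature pNCS hydrolysis (0.5mM final) in lysis buffer. Signal increase = enhanced activity.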
# [12] = qHTS for compounds that reverse cellular toxicity of Amyloid beta (A-beta) peptide in yeast: LOPAC Validation Assay (AID 720559)
# Summary of the method: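 OD600 growth readout after 48 hr at 30 C; A-beta-toxic yeast plus pinned compounds in medium. Normalization: DMSO = negative, equimolar FeCl3 + clioquinol = positive.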
# [13] = qHTS for Activators of Parkin Expression: LOPAC Validation Assay (NLuc Reporter) (AID 720572)
# Summary of the method: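 NLuc signal, read 10 min after reagent and following a prior FLuc read, is normalized to DMSO (0) and positive controls (100%). Cells: neuronal Parkin-promoter coincidence reporter line; compounds tested 7-point, 24 h, 37 C, 5% CO2.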
# [14] = qHTS for Activators of Parkin Expression: LOPAC Validation Assay (FLuc Reporter) (AID 720573)
# Summary of the method: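 FLuc luminescence read-out from a neuronal line expressing a Parkin-promoter-driven coincidence reporter. Cells treated 24 h at 37 C, 5% CO2 with compounds at 7 concentrations; signal increase normalized to DMSO and positive control.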
# [15] = biological target: T1, Hexokinase-4 (Homo sapiens) + Glucokinase regulatory protein (Homo sapiens) (UniProt P35557+Q14397); assay: qHTS assay for inhibitors of recombinant human GCK-GKRP interaction: Diaphorase-coupled assay (AID 743205)
# Summary of the method: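 Resorufin fluorescence (525/590 nm), read each minute over 30 min, reports GCK activity coupled via G6PDH and diaphorase. Reaction: 10 nM GST-GCK, 10 nM FLAG-GKRP, 5 mM glucose, 0.4 mM ATP, 0.15 mM NADP+, 0.1 mM resazurin.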
# [16] = biological target: T1, Hexokinase-4 (Homo sapiens) + Glucokinase regulatory protein (Homo sapiens); assay: qHTS assay for inhibitors of recombinant human GCK-GKRP interaction: ADP-Glo assay (AID 743206)
# Summary of the method: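 Pin-transferred compounds meet a 15 nM GST-GCK/15 nM FLAG-GKRP/2 uM S6P mix (dispense concentrations). ATP is then added to 0.4 mM final with 5 mM glucose, and the reaction runs 60 min at room temperature. ADP is quantified luminescently.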
# [17] = biological target: T1, Hexokinase-4 (Homo sapiens) + Glucokinase regulatory protein (Homo sapiens); assay: qHTS assay for inhibitors of recombinant human GCK-GKRP interaction: HTRF assay (AID 743207)
# Summary of the method: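 HTRF read-out (ex 320 nm; 615/665 nm emission) after 60 min RT equilibration of 5 nM GST-GCK, 5 nM FLAG-GKRP, 2 uM S6P, compound and anti-FLAG/anti-GST detection antibodies; signal normalized between DMSO wells with and without GCK.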
# [18] = qHTS profiling of the MIPE4 collection as inhibitors of Plasmodium falciparum (3D7) proliferation (AID 743344; call rule not given here); settings: P. falciparum 3D7 in erythrocytes, SYBR Green DNA fluorescence, 72 h; at 28.5 µM (top of the series) unless noted
# Summary of the method: as §1
# [19] = biological target: Nuclear receptor ROR-gamma (Homo sapiens) (UniProt P51449); assay: qHTS assay for small molecule antagonists of the retinoid-related orphan receptor gamma (ROR-gamma) signaling pathway (AID 651802);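 note: CHO cells with doxycycline-induced ROR-gamma expression; luciferase reporter luminescence driven by ROR response element; nearly all actives have a fitted effect of over 60% in size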
# Summary of the method: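 Luciferase read-out: ONE-Glo luminescence after 30 min at room temperature, following 16hr doxycycline induction at 37C, 5% CO2 of CHO cells with TET-inducible ROR and RORE-LUC reporter; decreased luminescence = reduced reporter activity.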
# [20] = qHTS assay for small molecule antagonists of the retinoid-related orphan receptor gamma (ROR-gamma) signaling pathway - cell viability counter screen (AID 720652; active = well fitted curve in the direction sought with a large enough effect in the repeat runs; an effect the other way counts as inactive or inconclusive;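 note: CHO reporter cells with doxycycline-induced ROR-gamma expression; compound exposure lasted 16 hr before ATP read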)
# Summary of the method: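 CHO RORE-LUC/TET-ROR line, 1,000 cells/well, 37 C 5% CO2 5 hr; cpd or DMSO + doxycycline induction, 16 hr. CellTiter-Glo, 30 min RT, luminescence = ATP content.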
# Chain of Tyrosine-protein kinase Yes (Homo sapiens) (P07947 whole entry, looked up): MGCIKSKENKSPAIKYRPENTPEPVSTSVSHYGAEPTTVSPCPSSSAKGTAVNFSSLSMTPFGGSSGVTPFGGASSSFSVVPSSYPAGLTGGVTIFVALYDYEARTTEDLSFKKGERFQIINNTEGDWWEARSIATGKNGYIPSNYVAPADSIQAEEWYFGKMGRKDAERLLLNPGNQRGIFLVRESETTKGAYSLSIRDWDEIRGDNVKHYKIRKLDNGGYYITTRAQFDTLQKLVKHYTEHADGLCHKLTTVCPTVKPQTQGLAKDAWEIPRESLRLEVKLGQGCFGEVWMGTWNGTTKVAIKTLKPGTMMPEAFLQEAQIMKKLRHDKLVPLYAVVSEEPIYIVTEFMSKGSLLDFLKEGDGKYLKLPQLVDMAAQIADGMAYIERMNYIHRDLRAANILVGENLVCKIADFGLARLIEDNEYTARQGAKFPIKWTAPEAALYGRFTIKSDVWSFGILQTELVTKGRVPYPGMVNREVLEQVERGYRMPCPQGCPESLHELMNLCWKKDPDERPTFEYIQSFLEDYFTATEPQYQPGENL
# T1 sequence (P35557 whole entry, looked up): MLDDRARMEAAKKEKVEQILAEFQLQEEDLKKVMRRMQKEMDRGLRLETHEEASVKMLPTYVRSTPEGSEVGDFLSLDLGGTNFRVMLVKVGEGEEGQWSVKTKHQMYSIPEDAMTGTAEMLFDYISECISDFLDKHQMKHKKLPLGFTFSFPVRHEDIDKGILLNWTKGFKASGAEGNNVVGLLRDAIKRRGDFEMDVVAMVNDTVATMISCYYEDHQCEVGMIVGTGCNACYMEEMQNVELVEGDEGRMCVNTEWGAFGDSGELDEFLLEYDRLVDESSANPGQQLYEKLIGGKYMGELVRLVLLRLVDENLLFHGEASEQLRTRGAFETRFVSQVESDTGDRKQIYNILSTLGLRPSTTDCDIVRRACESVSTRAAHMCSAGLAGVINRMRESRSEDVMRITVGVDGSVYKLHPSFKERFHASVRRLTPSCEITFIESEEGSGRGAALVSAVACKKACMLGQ
# T1 sequence (Q14397 whole entry, looked up): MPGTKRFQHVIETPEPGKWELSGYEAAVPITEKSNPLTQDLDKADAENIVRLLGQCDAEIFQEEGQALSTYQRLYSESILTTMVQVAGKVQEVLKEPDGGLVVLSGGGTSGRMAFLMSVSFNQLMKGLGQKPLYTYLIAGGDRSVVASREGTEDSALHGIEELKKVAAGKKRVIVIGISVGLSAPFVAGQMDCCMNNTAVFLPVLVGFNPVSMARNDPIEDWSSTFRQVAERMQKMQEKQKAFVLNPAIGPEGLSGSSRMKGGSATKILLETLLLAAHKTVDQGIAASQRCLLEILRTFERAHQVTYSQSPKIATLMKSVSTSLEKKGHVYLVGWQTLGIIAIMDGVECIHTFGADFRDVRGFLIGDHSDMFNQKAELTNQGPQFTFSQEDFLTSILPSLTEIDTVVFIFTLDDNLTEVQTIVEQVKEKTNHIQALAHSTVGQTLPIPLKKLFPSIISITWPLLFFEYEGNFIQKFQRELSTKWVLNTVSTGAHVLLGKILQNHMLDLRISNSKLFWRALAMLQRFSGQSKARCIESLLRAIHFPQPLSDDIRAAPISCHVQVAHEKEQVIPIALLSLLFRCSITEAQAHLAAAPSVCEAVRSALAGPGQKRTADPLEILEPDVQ
# Chain of Arylsulfatase A (Homo sapiens) (P15289 whole entry, looked up): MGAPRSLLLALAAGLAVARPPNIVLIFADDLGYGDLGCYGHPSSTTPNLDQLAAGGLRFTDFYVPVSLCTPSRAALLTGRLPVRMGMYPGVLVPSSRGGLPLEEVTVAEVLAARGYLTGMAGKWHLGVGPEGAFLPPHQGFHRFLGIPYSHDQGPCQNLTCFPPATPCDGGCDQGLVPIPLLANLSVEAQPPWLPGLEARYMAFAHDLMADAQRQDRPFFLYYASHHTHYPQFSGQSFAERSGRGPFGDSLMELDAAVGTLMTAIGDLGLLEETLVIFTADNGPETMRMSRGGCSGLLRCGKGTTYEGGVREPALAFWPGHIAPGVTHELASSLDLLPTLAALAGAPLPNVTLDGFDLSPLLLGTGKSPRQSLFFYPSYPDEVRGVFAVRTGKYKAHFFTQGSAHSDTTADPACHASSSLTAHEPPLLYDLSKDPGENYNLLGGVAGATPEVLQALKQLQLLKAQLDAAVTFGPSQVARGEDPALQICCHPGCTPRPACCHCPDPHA
# Chain of Nuclear receptor ROR-gamma (Homo sapiens) (P51449 whole entry, looked up): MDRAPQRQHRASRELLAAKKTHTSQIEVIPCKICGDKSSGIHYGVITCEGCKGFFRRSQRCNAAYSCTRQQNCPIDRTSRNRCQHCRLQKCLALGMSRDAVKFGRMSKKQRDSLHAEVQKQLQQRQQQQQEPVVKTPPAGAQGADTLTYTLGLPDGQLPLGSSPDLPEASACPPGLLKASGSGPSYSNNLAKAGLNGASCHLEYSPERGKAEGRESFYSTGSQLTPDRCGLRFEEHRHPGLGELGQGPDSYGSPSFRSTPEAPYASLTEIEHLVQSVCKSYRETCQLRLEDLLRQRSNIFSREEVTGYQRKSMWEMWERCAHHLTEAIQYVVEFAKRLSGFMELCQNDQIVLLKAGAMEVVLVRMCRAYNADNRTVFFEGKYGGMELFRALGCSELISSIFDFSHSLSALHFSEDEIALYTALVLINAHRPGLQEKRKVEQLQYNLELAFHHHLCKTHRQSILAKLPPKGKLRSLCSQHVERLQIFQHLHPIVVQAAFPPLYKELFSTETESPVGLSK
compound,measurement,setting,value
Cc1ccc(-c2cc(C(F)(F)F)nn2-c2ccc(S(N)(=O)=O)cc2)cc1,Potency,[1],inactive
same,outcome,[2],inactive
same,max response,[3],-0.182% (inactive)
same,max response,[4],2.3% (inactive) and -2.23% (inactive)
same,Potency,[5],inactive
same,remaining parasite growth % (stronger effect = lower value),[6]; at 28.7 µM (top of the series),17.6%
same,remaining parasite growth % (stronger effect = lower value),[6]; at 57.5 µM (top of the series),11.7%
same,"activity, percent of control",[7]; at 28.7 µM (top of the series),45.8%
same,"activity, percent of control",[7]; at 57.5 µM (top of the series),21.2%
same,"remaining proliferation (% of control), lower = more inhibition",[8]; at 28.7 µM (top of the series),12.9%
same,"remaining proliferation (% of control), lower = more inhibition",[8]; at 57.5 µM (top of the series),16%
same,"parasite growth remaining, % of DMSO control (lower = more inhibition)",[9],64.9%
same,"parasite growth, % of control (lower = inhibition)",[10],35%
CC(C)(Oc1ccc(C2CC2(Cl)Cl)cc1)C(=O)O (stereo unspecified),Potency,[11],inactive
same,outcome,[12],inactive
same,outcome,[13],inactive
same,Potency,[14],inactive
same,outcome,[2],inactive
same,max response,[3],10.6% (inactive)
same,Potency,[15],inactive
same,Potency,[16],inactive
same,Potency,[17],inactive
same,max response,[4],2.49% (inactive) and 6.24% (inactive)
same,Potency,[5],inactive
same,"parasite growth, % of DMSO control",[18],107% [at 57.5 µM]
same,"parasite growth remaining, % of DMSO control (lower = more inhibition)",[9],105% [at 57.5 µM]
same,"parasite growth, % of control (lower = inhibition)",[10],92.2% [at 57.5 µM]
CS(=O)(=O)Nc1ccc([N+](=O)[O-])cc1Oc1ccccc1,Potency,[11],inactive
same,outcome,[12],inactive
same,outcome,[13],inactive
same,Potency,[14],inactive
same,Potency,[15],inactive
same,Potency,[16],inactive
same,Potency,[17],inactive
same,max response,[4],-0.179% (inactive) and 5.92% (inactive)
same,"parasite growth, % of DMSO control",[18],87.3%
same,"parasite growth remaining, % of DMSO control (lower = more inhibition)",[9],94.3%
same,"parasite growth, % of control (lower = inhibition)",[10],84.4%
Cn1cnc2c1c(=O)[nH]c(=O)n2C,Potency,[11],inactive
same,outcome,[12],inactive
same,outcome,[13],inactive
same,Potency,[14],inactive
same,outcome,[2],inactive
same,max response,[3],4.98% (inactive)
same,Potency,[15],inactive
same,Potency,[16],inactive
same,Potency,[17],inactive
same,max response,[4],-9.46% (inactive) and -3.09% (inactive)
same,Potency,[5],inactive
same,"parasite growth, % of DMSO control",[18],8.09%
same,"parasite growth remaining, % of DMSO control (lower = more inhibition)",[9],7%
same,"parasite growth, % of control (lower = inhibition)",[10],25.4%
CN(C)C(=N)N=C(N)N,Potency,[1],inactive
same,max response,[4],1.21% (inactive) and -1.21% (inactive)
same,remaining parasite growth % (stronger effect = lower value),[6]; at 28.7 µM (top of the series),104%
same,"activity, percent of control",[7]; at 28.7 µM (top of the series),125%
same,"remaining proliferation (% of control), lower = more inhibition",[8]; at 28.7 µM (top of the series),102%
same,"parasite growth remaining, % of DMSO control (lower = more inhibition)",[9],99.4%
same,"parasite growth, % of control (lower = inhibition)",[10],85.6%
CC1(CN2CCC(n3c(=O)[nH]c4ccccc43)CC2)OCc2ccccc2-n2cccc21 (stereo unspecified),Potency,[1],inactive
same,max response,[4],-18.7% (inactive) and -2.64% (inactive)
same,remaining parasite growth % (stronger effect = lower value),[6]; at 28.7 µM (top of the series),21.2%
same,"activity, percent of control",[7]; at 28.7 µM (top of the series),17.6%
same,"remaining proliferation (% of control), lower = more inhibition",[8]; at 28.7 µM (top of the series),0.0183%
same,"parasite growth remaining, % of DMSO control (lower = more inhibition)",[9],9.37%
same,"parasite growth, % of control (lower = inhibition)",[10],11%
Nc1nnc(-c2cccc(Cl)c2Cl)c(N)n1,Potency,[11],inactive
same,outcome,[12],inactive
same,outcome,[13],inactive
same,Potency,[14],inactive
same,Potency,[15],inactive
same,Potency,[16],inactive
same,Potency,[17],inactive
same,max response,[4],5.45% (inactive) and 12.4% (inactive)
same,"parasite growth, % of DMSO control",[18],93.8%
same,"parasite growth remaining, % of DMSO control (lower = more inhibition)",[9],98%
same,"parasite growth, % of control (lower = inhibition)",[10],104%
COc1ccc2[nH]cc(CCNC(C)=O)c2c1,Potency,[19],inactive
same,Potency,[11],inactive
same,outcome,[13],inactive
same,Potency,[14],inactive
same,outcome,[2],inactive
same,Potency,[20],inactive
same,max response,[3],-10.7% (inactive) and -6.82% (inactive) and 8.47% (inactive)
same,Potency,[15],inactive
same,Potency,[16],inactive
same,Potency,[17],inactive
same,max response,[4],6.15% (inactive) and 3.87% (inactive)
same,Potency,[5],inactive
same,"parasite growth remaining, % of DMSO control (lower = more inhibition)",[9],107% and 104%
same,"parasite growth, % of control (lower = inhibition)",[10],89.3% and 83%
